# Hits are enriched below; roughly 5.9% of the tested compounds scored in any of these assays.
# GAA850 FXN act = increases GAA850 frataxin promoter reporter activity; HEK293 lucGAA850 FXN promoter luciferase reporter, 24 h; percent of 10 µM SAHA response; activation, % at 6 µM; 0.56% of 360,000 active;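 active = activation above the average of all compounds screened plus 3 SD, cutoff fixed separately per campaign, cut at about 7.5% in these data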;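 also: 0% = DMSO wells and 100% = 10 µM SAHA wells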
# HSF1 inh = HSF1 inhibition; 0.77% of 300,000 active; activity change, negative = inhibition, % at 7.5 µM (by protocol); NIH3T3-HGL HSE-luciferase, MG132-induced, luminescence 8 h; active compounds read low; AID 2098;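 active = more than half of replicate wells show activity change below -50%, luminescence cut by over half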;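 also: luciferase reports HSF-1 transcriptional activity via heat shock element; 0% = median of DMSO wells and -100% = zero luminescence signal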
# DAX1 inh = NR0B1 (DAX1) inhibition; P51843; HEK293 Gal4-DAX1 luciferase reporter, luminescence; inhibition, % at 6.75 µM; 0.99% of 340,000 active;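 active = inhibition above the mean over all tested compounds plus 3 SD, cut at about 4.2% in these data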;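 also: 0% = DAX1-transfected cells with DMSO and 100% = empty-vector control cells with DMSO; inhibition shows as a rise in luminescence from relieved DAX1 repression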
# AHR activator = activators of human aryl hydrocarbon receptor; activation, % at 5 µM; 2.5% of 320,000 active; P35869; AHR-responsive luciferase reporter cells, luminescence; in the data active = activation above about 47%;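 also: 0% = vehicle wells and 100% = reference agonist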
# Target sequence (P35869 whole entry, looked up): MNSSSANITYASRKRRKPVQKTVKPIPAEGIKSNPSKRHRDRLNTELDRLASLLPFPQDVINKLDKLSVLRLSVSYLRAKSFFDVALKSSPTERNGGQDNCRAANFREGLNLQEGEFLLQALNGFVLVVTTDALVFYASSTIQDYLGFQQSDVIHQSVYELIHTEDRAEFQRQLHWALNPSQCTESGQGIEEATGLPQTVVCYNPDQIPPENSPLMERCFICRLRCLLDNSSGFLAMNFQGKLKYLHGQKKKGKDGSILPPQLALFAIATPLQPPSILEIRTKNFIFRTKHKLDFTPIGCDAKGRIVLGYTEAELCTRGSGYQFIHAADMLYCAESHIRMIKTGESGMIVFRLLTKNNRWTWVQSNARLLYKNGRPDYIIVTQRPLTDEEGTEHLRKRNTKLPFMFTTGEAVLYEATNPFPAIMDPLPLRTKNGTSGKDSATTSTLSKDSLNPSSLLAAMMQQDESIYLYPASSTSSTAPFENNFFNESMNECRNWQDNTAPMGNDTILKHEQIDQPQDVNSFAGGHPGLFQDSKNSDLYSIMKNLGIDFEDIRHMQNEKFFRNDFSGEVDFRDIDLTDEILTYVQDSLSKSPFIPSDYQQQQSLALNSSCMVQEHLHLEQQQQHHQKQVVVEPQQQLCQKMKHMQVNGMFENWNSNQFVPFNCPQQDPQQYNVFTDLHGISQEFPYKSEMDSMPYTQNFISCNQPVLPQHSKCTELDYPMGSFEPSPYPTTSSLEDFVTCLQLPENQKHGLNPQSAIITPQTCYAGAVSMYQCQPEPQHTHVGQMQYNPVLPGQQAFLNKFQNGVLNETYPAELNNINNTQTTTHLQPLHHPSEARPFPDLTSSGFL
# HSP90 inh = blocks HSP90-mediated luciferase refolding in reticulocyte lysate; Rabbit reticulocyte lysate, luciferase refolding luminescence, 3 h; inhibition, % at 5.6 µM; 0.91% of 290,000 active;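 active = inhibition above the screen-wide mean plus 3 SD, computed separately per campaign, cut at about 16% in these data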;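 also: 0% = DMSO wells and 100% = 60 µM geldanamycin wells; inhibitors lower the luminescence because luciferase stays unfolded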
# HSF-1 act = increases HSF-1 driven luciferase reporter signal; NIH3T3-HGL HSF-1 luciferase reporter, MG132, 8 h; 100% = twice DMSO control signal; activation, % at 9 µM; 1.7% of 300,000 active; AID 504408;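 active = mean replicate activation of at least 50% with a set share of replicates each reaching 50%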;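 also: 0% = median of the neutral control wells and 100% = twice that signal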
# * marks the source's active call; other numbers are inactive results; x = no result given.
SMILES,GAA850 FXN act,HSF1 inh,DAX1 inh,AHR activator,HSP90 inh,HSF-1 act
CCCCNC(=O)C1(C)CCCCN1C(=O)c1cccc(OC(F)(F)F)c1 (stereo unspecified),0,x,x,x,x,x
Cc1cc(C)n2ncc(C(=O)NCc3cccnc3)c2n1,0,1,-1,68*,-2,5
O=C(CSc1nnc(-c2cccs2)o1)N1CCCc2ccccc21,3,17,1,0,5,68*
COc1ccc2nc3n(c(=O)c2c1)-c1ncccc1C(=O)NC3CC(C)C (stereo unspecified),0,x,2,x,x,x
Cc1oc(-c2cc3c(cc2Cl)OCO3)nc1CN1CCCC1c1ccc(F)cc1 (stereo unspecified),0,-52*,0,17,-1,-60
CC1CN(C(=O)c2cc(S(=O)(=O)N(C)c3ccc(F)cc3)ccc2Cl)CC(C)O1 (stereo unspecified),-5,-71*,-1,0,-1,-76
O=C(CCc1nnc(CCCCc2ccccc2)o1)NCCN1CCCCC1=O,-2,14,-1,5,3,58*
Cc1coc2cc3oc(=O)c(CCC(=O)NCC(=O)O)c(C)c3cc12,0,-2,6.1*,x,-1,8
CCOC(=O)Cc1nnc(Nc2cccc(C)c2)c2ccccc12,-1,65,-1,2,3,80*
N/C(=N\OC(=O)c1cccc(Br)c1)c1ccccc1,6,12,2,74*,-3,29
CCCN(CC(=O)Nc1ccccc1OC)C(=O)CNC(=O)c1ccc(C)s1,0,x,-1,x,x,x
CCCc1ccc(OCc2ccc(C(=O)N3CCCC3)o2)cc1,5,8,0,17,17*,24
CC(=O)Nc1nc2ccc(NC(=O)c3ccco3)cc2s1,4,10,0,16,1,12
COc1cccc(CN(C)C(=O)c2ccc(S(=O)(=O)Nc3ccccc3C)cc2)c1OC,-1,x,0,x,x,x
COc1cc(NC(=O)c2ccnc(N)c2)cc(C(=O)Nc2cccc(C(F)(F)F)c2)c1,0,0,0,12,x,-26
O=C(Cc1coc2ccc3ccccc3c12)NCc1ccccc1,3,-4,0,6,5,-8
CC1(C)CC(=O)c2cnc(N3CCc4ccccc4C3)nc2C1,-1,42,2,3,-3,55*
COCc1cc(=O)[nH]c(Nc2nc3ccc(C)cc3o2)n1,-15,171,-1,48*,-1,210*
COc1ccc2c(COC(=O)CCS(=O)(=O)c3ccc(C)cc3)cc(=O)oc2c1,2,-73*,0,0,x,-79
CS(=O)(=O)c1ccc2nc(NC(=O)C3CC(=O)N(c4ccccc4)C3)sc2c1 (stereo unspecified),-1,-2,-1,6,3,-10
C/C(=N/NC(=O)c1ccc(Br)s1)c1ccncc1,4,5,1,45,-3,22
CC(C)n1ncc2c(C(=O)N3CCN(S(=O)(=O)c4cccc(F)c4)CC3)cc(C3CC3)nc21,0,x,0,x,x,x
COc1ccc(NC(=O)C2CCCN(S(=O)(=O)c3c(C)[nH]c(=O)[nH]c3=O)C2)cc1Cl (stereo unspecified),0,-4,0,4,-1,1
Cc1ccc(S(=O)(=O)N2CCC(C(=O)NCCCN3CCCC3=O)CC2)cc1C,2,-5,0,2,-5,3
CC(C)(C)C(=O)Nc1cccc(-c2cc(-c3c(Cl)cccc3Cl)no2)c1,0,19,-2,1,2,54*
SMILES,GAA850 FXN act,HSF1 inh,DAX1 inh,AHR activator,HSP90 inh,HSF-1 act
COc1ccc(/C=C/C(=O)NC(=S)NCc2ccccc2)cc1OC,3,31,1,5,8,67*
[O-][n+]1ccccc1SC/C=C/c1ccccc1,3,22,1,2,-2,53*
O=C(Nc1ccc2c(c1)OCO2)Oc1ccccc1,3,15,2,88*,-1,12
COC(=O)CSc1nnc2cc(C)c3ccccc3n12,1,2,0,2,0,-18
CCn1cc(Br)c(C(=O)Nc2nccs2)n1,1,7,0,57*,-2,27
CCc1cccc(NC(=S)Nc2cccc3ccccc23)c1,-2,3,1,78*,7,-8
Cc1ccnc(NC(c2ccccn2)c2c(C)[nH]c3ccccc23)c1 (stereo unspecified),6,12,2,0,0,13
O=C(O)c1ccccc1C(=O)Nc1ccccc1,0,4,1,-5,-2,-13
ClC(Cl)(Cl)c1nc2ccccc2n2nncc12,6,162,-1,23,5,208*
Cc1ccc(NC(=O)c2cc(=O)[nH]c3ccccc23)cc1,3,-5,0,76*,1,4
O=C(CCC1CCCCC1)Nc1ccccc1O,4,45,2,-6,0,59*
O=C(CNCC1CCCO1)Nc1ccc([N+](=O)[O-])cc1C(=O)Nc1ccccc1F (stereo unspecified),2,4,-1,43,1,4
C=CCC1(CC=C)CCCN1C(=O)c1cc(COc2ccccc2SC)on1,0,4,-1,3,2,7
CCOc1ccccc1NC(=O)COC(=O)C1CCC(=O)N1 (stereo unspecified),-1,x,1,0,x,x
Cc1ccc(-c2nc(=S)c3c(n2Cc2ccco2)CCCC3)cc1,2,x,1,x,7,x
Cc1ccc(S(=O)(=O)N2CCCCC2)cc1NC(=O)CSc1nccn1C,0,1,-1,2,2,-2
FC(F)(F)c1cccc(-c2nc(-c3ccncc3)no2)c1,1,2,3,x,-2,8
COc1ccc(S(=O)(=O)N2CCN(CCC(=O)Nc3ccccc3F)CC2)cc1,3,5,1,0,7,22
Cc1ccc(C2/C(=C(\O)c3cnn(-c4ccccc4)c3C)C(=O)C(=O)N2CCN(C)C)o1 (stereo unspecified),2,26,0,0,3,66*
Cc1ccc(C(C)C)c(OCC(=O)NNC(=O)CC2OC(=O)c3ccccc32)c1 (stereo unspecified),0,-10,4.2*,16,x,-6
COc1ccc(Nc2nc(-c3sc(NC(C)=O)nc3C)cs2)cc1,x,-14,x,7,0,-2
CCOc1ccc(S(=O)(=O)N2CCC(C(=O)NCc3cccnc3)CC2)cc1,-2,2,0,-2,1,2
O=c1oc(-c2ccc(O)c(O)c2)cc2cc(O)cc(O)c12,7,x,7.6*,11,x,x

# Bioassay records from PubChem.
